SMILES strings stand for the structures. Screen size: about 300,000 compounds; about 1,500 (0.5%) were called active. This excerpt belongs to a sample that is enriched for actives. A number with no mark means an inactive call.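 How the source made its calls: active means inhibition above the mean of all tested compounds plus 3 SD, set per screening campaign (cut at about 17% in these data); inactive means the rest.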

In this experiment the test system is cathepsin L1 (Fasciola hepatica). The experiment in a line: Fasciola hepatica cathepsin L1 inhibitors, primary screen, counter-screen for PFM18AAP inhibitor project, biochemical, QFRET, fluorogenic peptide substrate (AID 1906).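 Further: 0% = plate median of test compound wells and 100% = 1 µM Z-Phe-Ala-diazomethylketone.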 The following applies: recombinant F. hepatica cathepsin L1, Z-Leu-Arg-MCA fluorescence; at 5.96 µM; active compounds read high. A general note: The purpose of a counterscreen is to sort out artefacts and off-target activity.
`O=C(Cc1ccccc1Cl)N1CCOCC1`: the inhibition (in general, the drop in the measured response relative to a control, in per cent) is -0.12%. As to `CN(Cc1ccccc1)C(=O)CSc1nc2ccccc2[nH]1`, the inhibition was 2.91%. Take `Cn1nccc1NC(=O)Nc1ccc(OC(F)(F)F)cc1`: the inhibition was 19.4% (active). The value for `COC(=O)C1=C(NC(=O)C(C)(C)C)CCS1` was -1.55%; that for `Nc1c(N(CCO)C(=O)C2CCCCC2)c(=O)[nH]c(=O)n1Cc1ccccc1` was 23.6% (active). For `C/C(=N\NC(N)=S)c1cccnc1`, the inhibition was 35.1% (active). `COc1ccc(C(=O)NC(=S)N2CCNC(=O)C2CC(=O)OC(C)C)cc1` (stereo not drawn): the inhibition is -3.41%. Turning to `O=c1[nH]c(N2CCOCC2)nc2ccccc12`, the inhibition is 0.18%. As for `O=C(Nc1cc2c3c(c1)CC(=O)N3CCC2)c1ccccc1F`, the inhibition was -1.43%. In the case of `CCn1ccnc1CN(C)Cc1nc(-c2ccc3c(c2)OCO3)no1` it was -4.87%.

`Cc1cc(C)nc(N(C#N)CC(=O)Nc2ccccc2)n1`: the inhibition is 1.63%. On to `COc1ccccc1C(CNC(=O)c1cccc(NS(=O)(=O)c2ccc(Br)cc2)c1)N(C)C` (stereo not drawn), for which the inhibition is 4.17%. The value for `CCCc1nnc(SCC(=O)Nc2ccc(C(=O)OCC)cc2)o1` was 22.8% (active); that for `CC(=O)c1cccc(NC(=O)C2CCCN(S(=O)(=O)c3cccc4nonc34)C2)c1` (stereo not drawn) was 4.35%. The value for `COc1cccc(-c2cc3nc4c(c(N5CCC6(CC5)OCCO6)n3n2)CCCC4)c1` was 1.28%; that for `O=C(O)CSCC(=O)Nc1ccc(C(F)(F)F)cc1` was -1.45%; that for `COc1ccc(Cl)cc1NC(=O)c1cccc(N2C(=O)C3CC=CCC3C2=O)c1` (stereo not drawn) was 0.1%.

In the case of `C#CCOCCOCCOCCNc1nc(N2CCN(C(=O)C([C@@H](C)CC)n3cc(C(N)COC(=O)C(F)(F)F)nn3)CC2)nc(N2CCN(C(=O)[C@H](Cc3ccc(O)cc3)n3cc(C(N)[C@H](C)CC)nn3)CC2)n1` (stereo partly drawn), the inhibition was -2.06%.

Consider `CCSc1nsc(NC(=O)Nc2ccccc2OC)n1`, for which the inhibition is -2.36%. Regarding `COc1ccc(F)cc1S(=O)(=O)NCC(c1ccc2c(c1)OCO2)N1CCN(C)CC1` (stereo not drawn), the inhibition was 4.62%. `CC(N)C12CC3CC(CC(O)(C3)C1)C2` (stereo not drawn): the inhibition is -3.06%. In the case of `O=C(c1ccc(F)cc1)N1CCCC(C(=O)N2CCCCC2)C1` (stereo not drawn) it was -2.4%; in that of `CCCC(O)(CCC)C(=O)NN(C(=O)CCl)c1cccc(C)c1`, 27.6% (active); in that of `N#Cc1c(N2CCCCC2)nc(N)c2c(N)nc(SCC(=O)O)cc12`, 1.83%.

Regarding `Cc1cc(C)c(NC(=O)CN2CCOCCOCCOCCOCC2)c(C)c1`, the inhibition is 2.85%. In the case of `Cc1cccc2nc(CNc3ccc(F)cc3)cn12` it was -0.43%; in that of `O=C(COC(=O)c1cc(S(=O)(=O)N2CCCCC2)ccc1Cl)NCc1ccco1`, -8.1%. For the molecule `CN(C)c1nc(NN)nc(Nc2ccc(F)cc2)n1`, the inhibition is 11%. Turning to `O=C(Nc1cccc2cccnc12)c1cccc(Cl)c1`, the inhibition was 5.74%. The value for `CC1CCC(C(C)C)C(=O)/C1=C\c1ccc(NC(=O)CCC(=O)O)cc1` (stereo not drawn) was 2%. `C=CCSc1nnc2c(n1)-c1cccc3cccc-2c13`: the inhibition is 4.82%. In the case of `C=CCNC(=O)CSc1nc2scc(-c3ccco3)c2c(=O)n1CC=C` it was 35.5% (active); in that of `CCOC(=O)NN1C(=O)c2ccccc2NC1c1cccc(O)c1` (stereo not drawn), 7.1%; in that of `Cc1cc(NC(=O)CCC(=O)N(c2ccccc2)C(C(=O)NC2CCCC2)c2ccncc2)no1` (stereo not drawn), -1.79%. Regarding `Cc1ccc(O/C=C2\OC(=O)c3ccccc32)cc1`, the inhibition was 2.38%.

In the case of `[2H]C(CCOS(N)(=O)=O)c1ccccc1` (stereo not drawn), the inhibition is 1.8%. In the case of `C/C=C(\C)C(=O)NCCN1C2=NC[C@H](Cc3ccc(O)cc3)N2C[C@@H]1Cc1ccc(OC)cc1` it was -2.36%. The value for `CCc1cccc(NC(=O)CCC(=O)O)c1` was -3%. Turning to `COc1ccc(C(CCN(Cc2ccc(OC)c(OC)c2)C(=O)CCl)c2ccccc2)cc1` (stereo not drawn), the inhibition was 59.9% (active). In the case of `CC(=O)Nc1ccc(CN2CCN(Cc3ccc(F)c(F)c3)C(CCO)C2)cc1` (stereo not drawn) it was -1.18%; in that of `Cc1ccc(C2C(C#N)C(C#N)N3CCCN23)cc1` (stereo not drawn), 1.37%; in that of `O=C(CN1C(=O)c2ccccc2C1=O)NCc1ccc(C(=O)O)cc1`, 10.4%.

Turning to `Cc1ccc2sc(N(CCN(C)C)C(=O)/C=C/c3cccs3)nc2c1C`, the inhibition is 0.9%. Turning to `Cc1nn(CC(=O)NC2CCCCC2)c(=O)c2cccn12`, the inhibition is -0.36%. As to `CCOC(=O)c1sc(NC(=O)CCN2CCOCC2)c(C(=O)OCC)c1C`, the inhibition was 4.35%.

With `COc1cccc(NC(=O)CN(C)CC(=O)Nc2ccc3c(c2)CCC3)c1`, the inhibition is 0.04%. In the case of `O=C(Nc1nnc(CCc2ccccc2)s1)C1CCCO1` (stereo not drawn) it was 18% (active); in that of `O=C(CSc1nc2ccccc2o1)N/N=C/c1ccccc1C(=O)O`, -1.26%. With `c1csc(CN2CCN(Cc3cccs3)C2c2cccs2)c1`, the inhibition was 17% (active).

As to `CC(C(=O)NCCc1ccc(S(N)(=O)=O)cc1)N1C(=O)CC(C)(C)Sc2ccccc21` (stereo not drawn), the inhibition is 3.12%. Regarding `CNc1nc(SC)nc(N(C#N)CC(=O)OC)n1`, the inhibition was 42.3% (active). Regarding `Cc1cc(C(=O)OC(C)C(=O)NC2CCCCC2C)c(C)o1` (stereo not drawn), the inhibition is 1.05%. Take `CCc1ccccc1NC(=O)CSc1nnc([C@@H](NC(=O)OC(C)(C)C)C(C)C)o1`: the inhibition was 25.9% (active).

Values taken from PubChem BioAssay AID1906 (The Scripps Research Institute Molecular Screening Center, 2009).
